Data from PubChem BioAssay (NCATS).
Results filed as inconclusive are left out. Where a call stands in place of a potency, no number is given. The source made the active and inactive calls. Unless noted, calls follow the shape of the dose curve; as a rule, active = well fitted curve in the direction sought with a large enough effect; inconclusive = small, poorly fitted or top-dose-only effect, or another doubt; inactive = no such curve, though single readings can be large; an effect the other way counts as inactive or inconclusive.

Key:
[1] = target: 3',5'-cyclic-AMP phosphodiesterase 4B (Homo sapiens) (UniProt Q07343); assay: qHTS Assay for Inhibitors of PDE-IV (AID 607; active = well fitted activation curve with a large enough effect in the main read-out, with a control signal flat, not every such curve was filed as active); conditions: HEK293 ACTOne CNG channel cells, membrane potential fluorescence; series mostly up to 22.9 µM
Chain of 3',5'-cyclic-AMP phosphodiesterase 4B (Homo sapiens) (Q07343 whole entry, looked up): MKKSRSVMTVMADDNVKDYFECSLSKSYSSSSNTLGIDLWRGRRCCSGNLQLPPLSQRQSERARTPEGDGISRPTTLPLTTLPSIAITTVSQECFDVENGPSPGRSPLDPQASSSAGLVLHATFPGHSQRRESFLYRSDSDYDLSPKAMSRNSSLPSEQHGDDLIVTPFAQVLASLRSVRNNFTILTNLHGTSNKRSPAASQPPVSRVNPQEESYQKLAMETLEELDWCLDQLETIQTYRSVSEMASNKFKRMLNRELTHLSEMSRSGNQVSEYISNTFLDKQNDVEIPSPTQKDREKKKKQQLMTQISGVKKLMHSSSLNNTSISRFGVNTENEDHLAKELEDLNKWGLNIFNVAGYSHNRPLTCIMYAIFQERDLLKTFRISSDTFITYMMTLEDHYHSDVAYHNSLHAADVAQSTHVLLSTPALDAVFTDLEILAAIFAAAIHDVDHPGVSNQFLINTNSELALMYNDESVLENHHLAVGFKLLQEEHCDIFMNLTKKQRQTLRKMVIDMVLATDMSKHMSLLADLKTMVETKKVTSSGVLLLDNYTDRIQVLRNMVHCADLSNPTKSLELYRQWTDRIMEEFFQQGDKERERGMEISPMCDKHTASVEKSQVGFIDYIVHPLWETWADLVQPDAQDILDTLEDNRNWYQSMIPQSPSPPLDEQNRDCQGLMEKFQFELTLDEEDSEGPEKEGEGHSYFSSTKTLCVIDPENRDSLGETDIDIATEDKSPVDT
How it was run: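 HEK293 ACTOne cells with CNG channel (1000/well), endogenous PDE4; membrane potential dye, compounds up to 22.9 uM final. Fluorescence Ex 535/Em 590; RO 20-1724 (100 uM final) as reference.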

[2] = target: Mitogen-activated protein kinase 10 (Mus musculus) (UniProt Q61831); assay: JNK3 AlphaScreen Assay (AID 530; active = well fitted curve in either direction with a large enough effect, not every such curve was filed as active;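 also: kinase came from lysate of stimulated human HepG2 cells; signal reports phosphorylation of biotinylated GST-cJun 1-79 at Ser73 with 10 µM ATP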); conditions: JNK3 lysate, c-Jun phosphorylation; series mostly up to 57.1 µM
How it was run: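 Phosphorylation of biotinylated GST-cJun(1-79) at Ser73 is measured by AlphaScreen proximity luminescence. Enzyme is JNK3 in HepG2 lysates activated with interleukin-1beta and tumor necrosis factor alpha; ATP is 10 uM final.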

[3] = target: Cytochrome P450 2C19 (Homo sapiens) (UniProt P33261); assay: qHTS Assay for Inhibitors and Substrates of Cytochrome P450 2C19 (AID 899); conditions: recombinant CYP2C19, luciferin-H EGE luminescence; series mostly up to 57.1 µM; also: nearly all actives have a fitted effect of over 60% in size
Chain of Cytochrome P450 2C19 (Homo sapiens) (P33261 whole entry, looked up): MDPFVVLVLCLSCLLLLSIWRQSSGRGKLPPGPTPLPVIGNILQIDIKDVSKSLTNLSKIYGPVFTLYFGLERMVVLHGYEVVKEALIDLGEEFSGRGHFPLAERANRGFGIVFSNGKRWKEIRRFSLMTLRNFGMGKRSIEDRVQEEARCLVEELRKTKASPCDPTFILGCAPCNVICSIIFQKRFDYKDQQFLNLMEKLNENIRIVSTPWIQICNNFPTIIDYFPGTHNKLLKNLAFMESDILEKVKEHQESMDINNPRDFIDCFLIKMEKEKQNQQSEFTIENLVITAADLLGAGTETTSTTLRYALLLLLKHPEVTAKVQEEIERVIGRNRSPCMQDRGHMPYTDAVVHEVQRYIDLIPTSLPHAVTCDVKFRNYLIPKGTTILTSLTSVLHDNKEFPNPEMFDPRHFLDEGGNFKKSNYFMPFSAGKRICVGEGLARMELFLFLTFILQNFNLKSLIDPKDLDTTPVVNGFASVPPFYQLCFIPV
How it was run: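 Human CYP2C19 (5nM) with Luciferin-H EGE at 10uM (its KM) in 50mM KPO4 was preincubated with compound for 10 min at 37C. NADPH regeneration started a 60 min 37C reaction. Luciferin was read by luminescence, normalized to 57uM ketoconazole.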

[4] = qHTS Assay for Identifying Gametocytocidal Compounds (AID 743244); also: potency is read from the fitted curve at half-maximal effect; conditions: P. falciparum 3D7 stage III-V gametocytes, alamarBlue, 72 h; max response: stronger effect = lower value
How it was run: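 Late gametocytes (III–V), P. falciparum 3D7; 72 h drug, then 24 h alamarBlue; resazurin reduction read by fluorescence.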

[5] = qHTS profiling for inhibitors of Plasmodium falciparum (3D7) proliferation (AID 743322);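 also: infected erythrocytes exposed to compound for 72 h before lysis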; conditions: P. falciparum 3D7 proliferation; at 28.7 µM (top of the series) unless noted
How it was run: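 Parasite DNA was quantified by SYBR Green I fluorescence (ex 485, em 535 nm) after overnight lysis in saponin/Triton buffer at room temperature. Cultures at 0.3% parasitemia and 2.5% hematocrit were first exposed to compound for 72 h at 37 C; signals were normalised to artemisinin (0.29 uM) and vehicle wells.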

[6] = qHTS profiling for inhibitors of Plasmodium falciparum (DD2) proliferation (AID 743323; call rule not given here); conditions: lower = more inhibition; at 28.7 µM (top of the series) unless noted
How it was run: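 P. falciparum Dd2-infected erythrocytes (0.3% parasitemia, 2.5% hematocrit) exposed 72 h at 37 C, 5% CO2. Lysis with SYBR Green, overnight at room temperature, fluorescence 485/535 nm; normalized to 0.29 uM artemisinin and DMSO.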

[7] = qHTS profiling for inhibitors of Plasmodium falciparum (HB3) proliferation (AID 743324); conditions: Plasmodium falciparum HB3 blood-stage proliferation; at 28.7 µM (top of the series) unless noted
How it was run: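 SYBR Green fluorescence (485 ex/535 em) of lysed cultures, incubated overnight at room temperature in the dark, quantifies parasite DNA. Infected erythrocytes at 0.3% parasitemia and 2.5% hematocrit were exposed 72 h; values normalized to DMSO and 0.29 uM artemisinin controls.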

[8] = target: Alpha-galactosidase (Coffea arabica) (UniProt Q42656); assay: Counterscreen for Glucocerebrosidase Inhibitors: qHTS Assay for Coffee Bean alpha-Galactosidase at pH 4.5 (AID 957); conditions: purified coffee bean alpha-galactosidase, fluorogenic substrate; series mostly up to 76.9 µM
Chain of Alpha-galactosidase (Coffea arabica) (Q42656 whole entry, looked up): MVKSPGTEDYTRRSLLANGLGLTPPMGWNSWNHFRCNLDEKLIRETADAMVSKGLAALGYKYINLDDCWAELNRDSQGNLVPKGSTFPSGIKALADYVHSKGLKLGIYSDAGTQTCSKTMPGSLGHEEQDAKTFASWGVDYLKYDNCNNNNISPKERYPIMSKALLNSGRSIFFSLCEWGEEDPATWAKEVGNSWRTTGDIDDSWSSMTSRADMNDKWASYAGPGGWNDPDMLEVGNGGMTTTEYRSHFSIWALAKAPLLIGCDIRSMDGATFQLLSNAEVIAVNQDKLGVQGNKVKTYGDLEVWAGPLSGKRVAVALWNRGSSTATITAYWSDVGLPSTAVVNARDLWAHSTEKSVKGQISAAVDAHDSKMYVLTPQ
How it was run: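 Enzyme is added first (2 nM final), then compounds titrated from 0.7 nM to 77 uM, then 80 uM 4-methylumbelliferyl alpha-D-galactopyranoside; after 20 min at room temperature a pH 10 NaOH/glycine stop precedes fluorescence reading at 365/440 nm.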

[9] = target: Alpha-galactosidase (Coffea arabica) (UniProt Q42656); assay: Counterscreen for Glucocerebrosidase Inhibitors: qHTS Assay for Coffee Bean alpha-Galactosidase at pH 5.9 (AID 998); conditions: coffee bean alpha-galactosidase enzyme assay; series mostly up to 76.9 µM
How it was run: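 In 50 mM citric acid pH 5.9 with 0.005% Tween-20, coffee bean enzyme hydrolyses 80 uM 4-MU alpha-D-galactopyranoside over 20 min at RT. Activity is normalized to controls; AC50 comes from Hill-modelled concentration-response data.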

[10] = qHTS for Inhibitors of ATXN expression: Validation (AID 588378); conditions: cell-based ATXN2 expression reporter assay, luminescence; also: potency is read from the fitted curve at half-maximal effect; nearly all actives have a fitted effect of over 75% in size
How it was run: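 HEK293 cells carrying ATXN2-firefly luciferase reporter, treated with compound 24 h at 37 °C. Viability read first by CellTiter-Fluor (405/525 nm), then reporter expression by Bright-Glo luminescence; controls were a known ATXN2 expression inhibitor and a luciferase inhibitor.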

[11] = qHTS assay for small molecule agonists of the antioxidant response element (ARE) signaling pathway (AID 651741; active = well fitted activation curve with a large enough effect in the signal ratio; the % refers to the signal ratio; also: potency is read from the fitted curve at half-maximal effect); conditions: HepG2 ARE-bla reporter, beta-lactamase FRET ratio, 16 h; series mostly up to 96 µM
How it was run: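 Reporter: beta-lactamase under ARE, stably in HepG2. Exposure: 16 h, 37 C, compounds delivered in DMSO by pin tool after 5 h cell preincubation. Readout: FRET substrate fluorescence after 2 h at RT.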

[12] = qHTS for Inhibitors of Plasmodium falciparum (DD2) proliferation (AID 504314);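 also: parasite DNA measured by SYBR Green fluorescence after red cell lysis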; conditions: P. falciparum Dd2 in erythrocytes, SYBR Green growth, 72 h; series mostly up to 6.11 µM
How it was run: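 Parasite proliferation measured as SYBR Green signal from Plasmodium DNA, mature erythrocytes lacking DNA. 72 h incubation, 37C; activity scaled between vehicle and 0.29 uM artemisinin, with correction from vehicle-only plates.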

[13] = qHTS for Inhibitors of Plasmodium falciparum (GB4) proliferation (AID 504315); also: nearly all actives have a fitted effect of over 50% in size; conditions: P. falciparum GB4 in erythrocytes, SYBR Green DNA, 72 h; series mostly up to 6.7 µM
How it was run: (§1)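 Parasite growth measured as SYBR Green DNA fluorescence (ex 485, em 535 nm) after overnight lysis following 72 h culture at 37 °C, 0.3% parasitemia, 2.5% hematocrit. Values normalized against DMSO and 0.29 uM artemisinin controls, with plate-stack correction.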

[14] = qHTS for Inhibitors of Plasmodium falciparum (7G8) proliferation (AID 504316); also: nearly all actives have a fitted effect of over 65% in size; conditions: P. falciparum 7G8 in erythrocytes, SYBR Green DNA, 72 h; series mostly up to 6.7 µM
How it was run: as §1

[15] = qHTS for Inhibitors of Plasmodium falciparum (HB3) proliferation (AID 504318); also: nearly all actives have a fitted effect of over 60% in size; conditions: P. falciparum HB3 in erythrocytes, SYBR Green DNA, 72 h; series mostly up to 7.21 µM
How it was run: as §1

[16] = qHTS for Inhibitors of Plasmodium falciparum (CP250) proliferation (AID 504320); conditions: P. falciparum CP250 in erythrocytes, SYBR Green DNA, 72 h; series mostly up to 6.7 µM
How it was run: as §1

[17] = qHTS assay for small molecule activators of the p53 signaling pathway (AID 651743; active = well fitted activation curve with a large enough effect in the signal ratio, not every such curve was filed as active; the % refers to the signal ratio); conditions: HCT-116 p53RE-bla, beta-lactamase FRET ratio, 16 h; activation: stronger effect = higher value
How it was run: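 Agonist-mode quantitative HTS in HCT-116 cells carrying a p53-response-element beta-lactamase reporter; 16 h compound treatment at 37 C, then FRET substrate loading for 2 h at room temperature and fluorescence read.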

[18] = target: Estrogen receptor (Homo sapiens) (UniProt P03372); assay: qHTS assay for small molecule antagonists of estrogen receptor alpha signaling (AID 588513; active = well fitted curve in the direction sought with a large enough effect in the signal ratio, with a control signal flat, not every such curve was filed as active; the % refers to the signal ratio); conditions: ER-alpha-UAS-bla HEK293, beta-lactamase ratio, antagonist mode; series mostly up to 76.9 µM
Chain of Estrogen receptor (Homo sapiens) (P03372 whole entry, looked up): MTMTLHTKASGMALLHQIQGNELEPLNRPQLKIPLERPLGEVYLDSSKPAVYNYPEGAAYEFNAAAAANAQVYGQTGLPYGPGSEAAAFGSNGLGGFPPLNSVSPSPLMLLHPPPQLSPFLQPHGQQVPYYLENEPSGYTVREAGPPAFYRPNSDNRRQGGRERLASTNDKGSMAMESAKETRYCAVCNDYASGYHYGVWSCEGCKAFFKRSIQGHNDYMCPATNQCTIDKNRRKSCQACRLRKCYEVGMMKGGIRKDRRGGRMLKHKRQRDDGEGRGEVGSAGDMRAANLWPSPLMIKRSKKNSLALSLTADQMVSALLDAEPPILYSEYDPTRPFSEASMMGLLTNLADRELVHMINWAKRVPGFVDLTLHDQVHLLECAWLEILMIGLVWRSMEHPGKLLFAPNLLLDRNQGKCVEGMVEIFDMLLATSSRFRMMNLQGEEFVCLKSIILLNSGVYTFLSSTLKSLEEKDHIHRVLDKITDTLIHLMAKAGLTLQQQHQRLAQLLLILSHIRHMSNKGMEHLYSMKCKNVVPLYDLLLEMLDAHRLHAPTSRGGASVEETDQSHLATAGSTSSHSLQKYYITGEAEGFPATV
How it was run: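 ER-alpha-UAS-bla GripTite HEK 293 cells in 2% charcoal/dextran-treated FBS medium; compounds titrated (1:2, duplicate), then stimulated with 0.5 nM 17-beta-estradiol for 18 h at 37C. CCF4 beta-lactamase fluorescence; Hill-fit IC50 and efficacy.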

[19] = qHTS assay for small molecule agonists of retinoid X receptor alpha signaling (AID 588544; calls by dose curve; also: potency is read from the fitted curve at half-maximal effect); conditions: HEK293T RXRa-UAS-bla, beta-lactamase reporter, 18 h; 530 nm emission
[20] = target: Retinoic acid receptor RXR-alpha (Homo sapiens) (UniProt P19793); assay: as above; conditions: HEK293T RXRa-UAS-bla, beta-lactamase reporter, 18 h; series mostly up to 76.7 µM
Chain of Retinoic acid receptor RXR-alpha (Homo sapiens) (P19793 whole entry, looked up): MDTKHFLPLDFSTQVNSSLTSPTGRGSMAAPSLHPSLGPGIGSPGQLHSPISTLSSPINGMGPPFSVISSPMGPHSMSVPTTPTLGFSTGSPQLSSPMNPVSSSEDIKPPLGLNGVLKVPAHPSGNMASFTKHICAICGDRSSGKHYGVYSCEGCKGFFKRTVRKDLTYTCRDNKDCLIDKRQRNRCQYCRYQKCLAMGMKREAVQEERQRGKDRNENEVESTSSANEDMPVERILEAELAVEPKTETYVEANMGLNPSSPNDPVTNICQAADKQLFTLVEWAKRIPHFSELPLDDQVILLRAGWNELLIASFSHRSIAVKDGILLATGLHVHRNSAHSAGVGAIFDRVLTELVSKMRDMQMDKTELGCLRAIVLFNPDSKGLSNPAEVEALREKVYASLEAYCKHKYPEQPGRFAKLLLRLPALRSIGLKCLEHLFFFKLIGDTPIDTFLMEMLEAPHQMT

c1cc2cc(c1)C[n+]1ccc(c3ccccc31)NCc1ccc(cc1)CNc1cc[n+](c3ccccc13)C2
outcome [1]: inactive

CN[C@H]1[C@H]2[C@H]3CCN2C[C@@H]1O3
outcome [2]: inactive | Potency [3]: inactive

C[C@@H]1CC[C@H]2[C@@H](C)C(=O)O[C@@H]3OC4(C)CC[C@@H]1C32OO4 (stereo partly specified)
Potency [4]: 0.136 µM (active) | remaining parasite growth % (stronger effect = lower value) [5]: -0.139% [at 57.5 µM] | activity, percent of control [6]: 0.0598% [at 57.5 µM] | remaining proliferation (% of control), lower = more inhibition [7]: 0.0815% [at 57.5 µM]

CC[C@@H](CO)Nc1nc(NCc2ccccc2)c2ncn(C(C)C)c2n1
outcome [8]: inactive | outcome [9]: inactive | Potency [10]: 31.6 µM (active)

CC(C)=CC1C(C(=O)OCc2coc(Cc3ccccc3)c2)C1(C)C (stereo unspecified)
Potency [11]: 61.1 µM (active)

CCC1CN2CCC1CC2[C@@H](Oc1cc2ccccc2c2ccccc12)c1ccnc2ccc(O)cc12 (stereo partly specified)
outcome [12]: inactive | outcome [13]: inactive | outcome [14]: inactive | outcome [15]: inactive | outcome [16]: inactive

CSc1nc(NC(C)C)nc(NC(C)C)n1
activation [17]: -3.76% (inactive)

O=C(NC(=O)c1c(F)cccc1F)Nc1ccc(Cl)cc1
Potency [18]: inactive | max response [19]: -17.2% | Potency [20]: 15.8 µM (active)

CCCCN(CC)c1c([N+](=O)[O-])cc(C(F)(F)F)cc1[N+](=O)[O-]
Potency [11]: inactive
